Values joined by “and” are separate entries in the source; they are usually repeats but may differ in a detail not shown here. Equal values may be shown once. Records with an inconclusive call do not appear. Where a call stands in place of a potency, no number is given. The source holds several records for some structures; these can differ, active in one and inactive in another. Active and inactive are the calls of the source. Unless noted, calls follow the shape of the dose curve; as a rule, active = well fitted curve in the direction sought with a large enough effect; inconclusive = small, poorly fitted or top-dose-only effect, or another doubt; inactive = no such curve, though single readings can be large; an effect the other way counts as inactive or inconclusive.
How the values were obtained:
[1] = Immunotoxin (HA22) sensitization/mitigation study. Vehicle arm (PBS) (AID 1159510; call rule not given here; also: potency is read from the fitted curve at half-maximal effect)
[2] = Immunotoxin (SS1P) sensitization/mitigation study. Vehicle arm (DMEM) (AID 1159513; call rule not given here; also: potency is read from the fitted curve at half-maximal effect)
[3] = qHTS assay for measurement of the activity of small molecule inhibitors on Zika virus induced Caspase-3 activity in human iPSC derived neural progenitor cells (hNPCs) (AID 1224857); also: nearly all actives have a fitted effect of over 65% in size; also: potency is read from the fitted curve at half-maximal effect
How it was run: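 Zika virus (2 FFU/cell) infection of human iPSC-derived NPCs, 6 h, following 1 h compound preincubation. Read-out: Caspase-Glo 3/7 luminescence.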

[4] = Identifying Small Molecule Inhibitors of Pancreatic Cancer Stem Cells (A2780, Spheroid) (AID 1259357); conditions: Potency: A2780 spheroid viability;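 also: compound exposure lasted 48 h before the ATP luminescence read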
How it was run: (§1)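 Luminescent ATP readout (CellTiter-Glo) quantifies surviving cells after a 48 h drug incubation. Normalization uses DMSO wells as no inhibition and media-only wells as full inhibition; bortezomib served as positive control.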

[5] = Identifying Small Molecule Inhibitors of Pancreatic Cancer Stem Cells (SN12C, Spheroid) (AID 1259360); conditions: Potency: SN12C spheroid viability; also: potency is read from the fitted curve at half-maximal effect
How it was run: as §1

[6] = Identifying Small Molecule Inhibitors of Pancreatic Cancer Stem Cells (Panc1, Adherent) (AID 1259362); conditions: Potency: viability; also: potency is read from the fitted curve at half-maximal effect;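 as to viability, % of control: compound exposure lasted 48 h before the viability read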
How it was run: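 Viability is scored by CellTiter-Glo luminescence 48 h after dosing, expressed as percent activity against vehicle and no-cell references. Spheroid formats rely on cells cultured 14 days in stem cell media beforehand.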

[7] = P-glycoprotein substrates identified in KB-8-5-11 adenocarcinoma cell line, qHTS therapeutic library screen (AID 1346987); also: nearly all actives have a fitted effect of over 65% in size; also: potency is read from the fitted curve at half-maximal effect
How it was run: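 Human cervical adenocarcinoma KB-8-5-11 cells, selected in colchicine to over-express P-gp and assayed without it, were exposed for 72 h to titrated compounds. An ATP-based luminescent viability signal gave AC50.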

[8] = biological target: Atrial natriuretic peptide receptor 1 (Homo sapiens) (UniProt P16066); assay: Natriuretic polypeptide receptor (hNpr1) antagonism - Pilot screen (AID 1347049; calls by dose curve;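 also: HEK293 cells with hNpr1 and GloSensor cGMP luciferase stimulated by 0.1 nM hNppA; agonist-evoked cGMP luminescence read 20 min after hNppA addition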; also: potency is read from the fitted curve at half-maximal effect)
Chain of Atrial natriuretic peptide receptor 1 (Homo sapiens) (P16066 whole entry, looked up): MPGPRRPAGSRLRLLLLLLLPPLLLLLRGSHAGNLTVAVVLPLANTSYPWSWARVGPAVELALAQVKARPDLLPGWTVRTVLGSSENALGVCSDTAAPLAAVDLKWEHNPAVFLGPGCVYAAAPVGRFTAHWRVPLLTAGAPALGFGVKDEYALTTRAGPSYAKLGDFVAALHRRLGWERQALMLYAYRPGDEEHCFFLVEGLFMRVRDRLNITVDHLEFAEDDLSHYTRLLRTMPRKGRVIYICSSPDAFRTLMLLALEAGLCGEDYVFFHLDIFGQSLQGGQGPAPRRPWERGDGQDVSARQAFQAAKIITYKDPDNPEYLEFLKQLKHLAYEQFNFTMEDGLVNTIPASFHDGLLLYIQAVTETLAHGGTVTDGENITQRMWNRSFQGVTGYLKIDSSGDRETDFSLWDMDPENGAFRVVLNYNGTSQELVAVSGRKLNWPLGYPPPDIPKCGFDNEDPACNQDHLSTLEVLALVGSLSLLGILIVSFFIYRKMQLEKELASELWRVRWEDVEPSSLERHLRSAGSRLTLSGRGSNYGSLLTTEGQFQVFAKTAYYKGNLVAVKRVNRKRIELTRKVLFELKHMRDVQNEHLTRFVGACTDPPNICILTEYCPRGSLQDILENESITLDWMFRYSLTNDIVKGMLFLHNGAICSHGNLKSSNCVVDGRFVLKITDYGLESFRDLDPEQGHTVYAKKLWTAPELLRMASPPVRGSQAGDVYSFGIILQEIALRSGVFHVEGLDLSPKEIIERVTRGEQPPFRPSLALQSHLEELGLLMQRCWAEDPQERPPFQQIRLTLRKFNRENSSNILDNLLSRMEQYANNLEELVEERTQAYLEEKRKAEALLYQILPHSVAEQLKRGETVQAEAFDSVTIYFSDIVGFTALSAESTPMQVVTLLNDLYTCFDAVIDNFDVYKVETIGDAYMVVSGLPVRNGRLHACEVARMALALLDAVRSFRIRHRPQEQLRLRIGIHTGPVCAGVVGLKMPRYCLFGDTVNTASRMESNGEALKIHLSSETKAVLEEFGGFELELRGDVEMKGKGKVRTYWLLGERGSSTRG
How it was run: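 Receptor antagonism read as cGMP-dependent luminescence in hNpr1/pGS-40F HEK293 cells: pre-read after 30 min compound exposure, post-read 20 min after hNppA agonist at 0.1 nM final, all at room temperature, protected from light; A-71915 titration as control.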

[9] = High-throughput drug toxicity screening in the BPDCN cell line Gen2.2 (AID 1224824; call rule not given here;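 also: cells exposed to compounds for 48 h before reading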); conditions: Gen2.2 BPDCN cells; at 45.8 µM (top of the series)
How it was run: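 Seed 500 exponentially growing Gen2.2 cells/well; add compounds by pin tool; incubate 48 h, 37 °C, 5% CO2; add CellTiter-Glo, 15 min RT; read luminescence. % activity vs DMSO (100%) and bortezomib (0%).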

[10] = High-throughput drug toxicity screening in the BPDCN cell line Cal-1 (AID 1224825; call rule not given here); conditions: Cal-1 BPDCN cell viability, qHTS; at 45.8 µM (top of the series)
How it was run: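 Percent activity derived from CellTiter-Glo luminescence, scaling DMSO to 100% and 9.2 uM final bortezomib to 0%. BPDCN Cal-1 cells (500/well, RPMI plus 10% FBS) incubated with compounds 48 hours at 37C before reading.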

[11] = qHTS assay for measurement of the activity of small molecule inhibitors on Zika virus induced Caspase-3 activity in human astrocytoma cells (AID 1224859)
How it was run: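 Caspase activation in ZIKV-infected SNB-19 cells (2 FFU/cell, 6 h) measured by Caspase-Glo 3/7 luminescence after 30 min RT; compound pre-incubated 1 h; normalised to uninfected and infected controls.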

[12] = qHTS Screen of the MIPE 4.0 Collection Against Ewings Sarcoma (RDES) (AID 1259252); also: nearly all actives have a fitted effect of over 35% in size; also: potency is read from the fitted curve at half-maximal effect
How it was run: (§2)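 CellTiter-Glo luminescence after 48 h compound exposure (titration) gave viability; percent activity used DMSO-treated cells as no inhibition and medium-only wells as full inhibition. Cells grown in RPMI/5% FBS, dosed 4 h post-seeding.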

[13] = qHTS Screen of the MIPE 4.0 Collection Against Ewings Sarcoma (TC71) (AID 1259253); also: nearly all actives have a fitted effect of over 40% in size; also: potency is read from the fitted curve at half-maximal effect
How it was run: as §2

[14] = qHTS Screen of the MIPE 4.0 Collection Against Ewings Sarcoma (EW8) (AID 1259255); also: nearly all actives have a fitted effect of over 35% in size; also: potency is read from the fitted curve at half-maximal effect
How it was run: as §2

[15] = P-glycoprotein substrates identified in KB-3-1 adenocarcinoma cell line, qHTS therapeutic library screen (AID 1346986); also: nearly all actives have a fitted effect of over 60% in size
How it was run: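 Dose-response cytotoxicity, KB-3-1 vs P-gp-high KB-8-5-11, no colchicine in assay medium. Read: CellTiter-Glo at 72 h.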

[16] = Identifying Small Molecule Inhibitors of Pancreatic Cancer Stem Cells (A278, Adherent) (AID 1259361); also: nearly all actives have a fitted effect of over 35% in size
How it was run: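 Cytotoxicity read by CellTiter-Glo luminescence after 48 h compound exposure at 37C; percent activity scaled between DMSO-treated cells and cell-free wells. Spheroid formats used cells pre-formed 14 days in stem cell media on hydrogel.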

[17] = qHTS assay to identify small molecule inhibitors of chordoma cells - UCH-1 (AID 1259355); also: nearly all actives have a fitted effect of over 55% in size; also: potency is read from the fitted curve at half-maximal effect
How it was run: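 800 cells/well, overnight attach; compounds pinned at 15 concs, then auranofin/camptothecin/doxorubicin/rubitecan/topotecan combo added; 48hr 37 C, 5% CO2; CellTiter-Glo, 30min RT, luminescence.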

[18] = qHTS assay to identify small molecule inhibitors of chordoma cells - UCH-2 (AID 1259356); also: potency is read from the fitted curve at half-maximal effect
[19] = Natriuretic polypeptide receptor (hNpr1) antagonism - Pilot counterscreen GloSensor control cell line (AID 1347045; calls by dose curve; also: potency is read from the fitted curve at half-maximal effect)
How it was run: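 The SNP-driven cGMP luminescence signal (50 uM, 20 min, room temperature) was measured in GloSensor HEK293 control cells. Compounds were tested as a LOPAC titration series and preincubated for 30-50 min.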

[20] = Identifying Small Molecule Inhibitors of Pancreatic Cancer Stem Cells (Panc1, Spheroid) (AID 1259359);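 also: compound exposure lasted 48 h before reading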
How it was run: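 Spheroids grown 14 days in stem cell media on hydrogel-coated nonadherent plates; 2D lines seeded directly. Compounds added after 4 h attachment, 48 h at 37C, 5% CO2; CellTiter-Glo luminescence normalized to DMSO (no inhibition) and no-cell wells (full inhibition).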

Compound: C[C@]12CCC(=O)C(O)=C1CC[C@@H]1[C@@H]2CC[C@]2(C)C(=O)CC[C@@H]12
- Potency [1]: inactive
- Potency [2]: inactive
- Potency [3]: inactive
- Potency [4]: inactive
- Potency [5]: inactive
- Potency [6]: inactive
- Potency [7]: inactive
- Potency [8]: inactive

Compound: Cc1sc2c(c1C)C(c1ccc(Cl)cc1)=N[C@@H](CC(=O)OC(C)(C)C)c1nnc(C)n1-2
- Potency [1]: 0.0743 µM (active)
- Potency [2]: 10.5 µM (active)
- cell viability, % of control (lower = more cytotoxic) [9]: 1.32%
- viability (% of control) [10]: 2.41%
- Potency [3]: inactive
- outcome [11]: inactive
- Potency [12]: 1.48 µM (active)
- Potency [13]: 1.48 µM (active)
- Potency [14]: 16.6 µM (active)
- Potency [6]: 4.18 µM (active)
- Potency [7]: 469 nM (active)

Compound: Oc1cn2c(n1)Nc1ccc(Cl)c(Cl)c1C2
- Potency [2]: 0.0066 µM (active)

Compound: Cn1cc(C2=C(c3cn(C4CCN(Cc5ccccn5)CC4)c4ccccc34)C(=O)NC2=O)c2ccccc21
- Potency [1]: 4.18 µM (active)
- cell viability, % of control (lower = more cytotoxic) [9]: 265%
- viability (% of control) [10]: 14.5%
- Potency [3]: inactive
- outcome [11]: inactive
- Potency [13]: 6.62 µM (active)
- Potency [14]: 10.5 µM (active)
- Potency [5]: inactive
- Potency [15]: inactive
- Potency [7]: inactive

Compound: CN(C)CCN(C)CCc1ccc(Cl)c(Cl)c1
- Potency [1]: 18.7 µM (active)
- Potency [2]: inactive
- cell viability, % of control (lower = more cytotoxic) [9]: 137%
- viability (% of control) [10]: 92.7%
- outcome [11]: inactive
- Potency [12]: inactive
- Potency [13]: inactive
- Potency [14]: inactive
- Potency [4]: inactive
- Potency [5]: 18.7 µM (active)
- IC50 (viability decrease) [16]: inactive
- Potency [7]: inactive

Compound: CCC(C)(C)C(=O)O[C@H]1C[C@@H](C)C=C2C=C[C@H](C)[C@H](CC[C@@H]3C[C@@H](O)CC(=O)O3)[C@H]21
- Potency [2]: 7.1 µM (active)

Compound: CCCCC/C=C\C/C=C\C/C=C\C/C=C\CCCC(=O)NC1CC1
- Potency [1]: inactive
- Potency [2]: inactive
- Potency [5]: inactive

Compound: CC(C)CC(N(C)C)C1(c2ccc(Cl)cc2)CCC1 (configuration not stated)
- cell viability, % of control (lower = more cytotoxic) [9]: 134%
- viability (% of control) [10]: 105%
- outcome [11]: inactive
- Potency [14]: 18.7 µM (active)
- Potency [17]: inactive
- Potency [18]: inactive
- Potency [7]: inactive

Compound: CN1CCN(C(=O)O[C@H]2c3nccnc3C(=O)N2c2ccc(Cl)cn2)CC1
- cell viability, % of control (lower = more cytotoxic) [9]: 126%
- viability (% of control) [10]: 135%
- Potency [3]: inactive
- outcome [11]: inactive
- Potency [13]: inactive
- Potency [14]: inactive
- Potency [17]: inactive
- Potency [18]: inactive
- Potency [7]: inactive

Compound: COc1ccc(C(=O)c2c(C)n(CCN3CCOCC3)c3ccccc23)cc1
- Potency [1]: 20.9 µM (active)
- cell viability, % of control (lower = more cytotoxic) [9]: 100%
- viability (% of control) [10]: 101%
- Potency [3]: inactive
- outcome [11]: inactive
- Potency [12]: inactive
- Potency [13]: inactive
- Potency [14]: inactive
- Potency [17]: inactive
- Potency [18]: inactive
- Potency [4]: inactive
- Potency [7]: inactive and 5.8 µM (active)

Compound: C[C@@H]1O[C@@H](O[C@H]2C[C@@H](O)[C@]3(CO)[C@H]4[C@H](O)C[C@]5(C)[C@@H](C6=CC(=O)OC6)CC[C@]5(O)[C@@H]4CC[C@]3(O)C2)[C@H](O)[C@H](O)[C@H]1O
- cell viability, % of control (lower = more cytotoxic) [9]: 26%
- viability (% of control) [10]: 3.79%
- Potency [3]: inactive
- outcome [11]: inactive
- Potency [12]: 0.0833 µM (active)
- Potency [13]: 0.0418 µM (active)
- Potency [14]: 0.0372 µM (active)
- Potency [17]: 158 nM (active) and 63.1 nM (active)
- Potency [18]: 65.1 nM (active) and 51.7 nM (active)
- Potency [19]: inactive
- Potency [8]: inactive

Compound: COc1ccc(C(CN(C)C)C2(O)CCCCC2)cc1 (configuration not stated)
- cell viability, % of control (lower = more cytotoxic) [9]: 171%
- viability (% of control) [10]: 107%
- Potency [3]: inactive
- Potency [13]: inactive
- Potency [14]: 26.4 µM (active)
- Potency [17]: inactive
- Potency [18]: inactive
- Potency [7]: inactive
- Potency [8]: inactive

Compound: Cn1c(CCCC(=O)O)nc2cc(N(CCCl)CCCl)ccc21
- Potency [1]: inactive
- Potency [2]: inactive
- cell viability, % of control (lower = more cytotoxic) [9]: 53.7%
- viability (% of control) [10]: 6.62%
- outcome [11]: inactive
- Potency [12]: 26.4 µM (active)
- Potency [17]: inactive
- Potency [18]: inactive
- Potency [4]: inactive
- outcome [20]: inactive
- Potency [5]: inactive
- IC50 (viability decrease) [16]: inactive
- Potency [6]: inactive
- Potency [7]: inactive

Compound: COC1(CS(=O)c2ccccc2)CCN(CCc2c[nH]c3ccc(F)cc23)CC1 (configuration not stated)
- Potency [2]: inactive
- cell viability, % of control (lower = more cytotoxic) [9]: 66.1%
- viability (% of control) [10]: 80.6%
- Potency [3]: 20.9 µM (active)
- outcome [11]: inactive
- Potency [13]: 5.9 µM (active)
- IC50 (viability decrease) [16]: inactive
- Potency [6]: inactive
- Potency [7]: inactive

Compound: NCC1(CC(=O)O)CCCCC1
- cell viability, % of control (lower = more cytotoxic) [9]: 114%
- viability (% of control) [10]: 104%
- Potency [3]: inactive
- outcome [11]: inactive
- Potency [17]: inactive
- Potency [18]: inactive
- Potency [7]: inactive
- Potency [19]: inactive
- Potency [8]: inactive

Compound: C=C(C)[C@H]1Cc2c(ccc3c2O[C@@H]2COc4cc(OC)c(OC)cc4[C@@H]2C3=O)O1
- cell viability, % of control (lower = more cytotoxic) [9]: 45.8%
- viability (% of control) [10]: 11.5%
- Potency [3]: inactive
- outcome [11]: inactive
- Potency [12]: 2.09 µM (active)
- Potency [13]: 4.69 µM (active)
- Potency [14]: 2.96 µM (active)
- Potency [18]: inactive
- Potency [7]: 13 nM (active) and 2.64 µM (active)
- Potency [19]: 117 nM (active)
- Potency [8]: 135 nM (active)

Compound: O=C1CC[C@@]2(O)[C@H]3Cc4ccc(O)c5c4[C@@]2(CCN3CC2CC2)[C@H]1O5
- cell viability, % of control (lower = more cytotoxic) [9]: 200%
- viability (% of control) [10]: 62%
- Potency [3]: inactive
- Potency [12]: inactive
- Potency [13]: inactive
- Potency [14]: inactive
- Potency [17]: inactive
- Potency [18]: inactive
- Potency [15]: inactive
- Potency [7]: inactive

Compound: C#CCN(C)[C@H](C)Cc1ccccc1
- cell viability, % of control (lower = more cytotoxic) [9]: 160%
- viability (% of control) [10]: 105%
- Potency [3]: inactive
- outcome [11]: inactive
- Potency [12]: inactive
- Potency [13]: inactive
- Potency [14]: inactive
- Potency [17]: inactive
- Potency [18]: inactive
- Potency [7]: inactive

— PubChem BioAssay (NCATS)
